Screen size: about 5,500 compounds; about 2,000 (36%) were called active. Roughly 18% stayed inconclusive and do not appear here. Cut-off read from the data, not from the text of the source: active = normalized growth mostly below about 0.91 (no sharp cut-off); inconclusive = no clear call, values can overlap the other calls; inactive = mostly above about 0.92. This is one part of the list.
Assay: chemical genetic growth profiling, strain panel (AID 1159580);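 note: tested at 20 µM; growth read once vehicle control cultures reached saturation at 30 °C; 1 = growth at the plate median or of vehicle wells; lower values mean less growth of the strain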
Conditions: S. cerevisiae deletion strains, growth OD

Measured: normalized growth

NNC(N)=O
inactive: locus YAL013W, strain DEP1, hits give low values 1.03 | locus YAL040C, strain CLN3, hits give low values 1.01 | locus YCL061C, strain MRC1 (second series), hits give low values 1.01 | locus YDR363W, strain ESC2, hits give low values 1.02 | locus YER002W, strain NOP16, hits give low values 1.01 | locus YGR229C, strain SMI1, hits give low values 1.03 | locus YJR075W, strain HOC1, hits give low values 1.02 | locus YMR307W, strain GAS1, hits give low values 0.998 | locus YNL175C, strain NOP13, hits give low values 1.01 | locus YNL197C, strain WHI3, hits give low values 1 | locus YNL224C, strain SQS1, hits give low values 1 | locus YNL322C, strain KRE1, hits give low values 1.03 | locus YOR083W, strain WHI5 (second series), hits give low values 1 | locus YPL055C, strain LGE1, hits give low values 1.05
